From publication PMC4336329 (PLoS ONE, 2015) come the findings set out here.

Out of some 310,000 compounds screened, about 14,000 (4.5%) showed an effect of 50% or more. Effects have a minus sign here. The sample as a whole holds a higher share of strong results than the screen did.
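Also: peak tail current of the secondary pulse compared with the same well before compound.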

Chain of human ether-à-go-go-related gene (hERG) potassium channel (Q12809 whole entry, looked up): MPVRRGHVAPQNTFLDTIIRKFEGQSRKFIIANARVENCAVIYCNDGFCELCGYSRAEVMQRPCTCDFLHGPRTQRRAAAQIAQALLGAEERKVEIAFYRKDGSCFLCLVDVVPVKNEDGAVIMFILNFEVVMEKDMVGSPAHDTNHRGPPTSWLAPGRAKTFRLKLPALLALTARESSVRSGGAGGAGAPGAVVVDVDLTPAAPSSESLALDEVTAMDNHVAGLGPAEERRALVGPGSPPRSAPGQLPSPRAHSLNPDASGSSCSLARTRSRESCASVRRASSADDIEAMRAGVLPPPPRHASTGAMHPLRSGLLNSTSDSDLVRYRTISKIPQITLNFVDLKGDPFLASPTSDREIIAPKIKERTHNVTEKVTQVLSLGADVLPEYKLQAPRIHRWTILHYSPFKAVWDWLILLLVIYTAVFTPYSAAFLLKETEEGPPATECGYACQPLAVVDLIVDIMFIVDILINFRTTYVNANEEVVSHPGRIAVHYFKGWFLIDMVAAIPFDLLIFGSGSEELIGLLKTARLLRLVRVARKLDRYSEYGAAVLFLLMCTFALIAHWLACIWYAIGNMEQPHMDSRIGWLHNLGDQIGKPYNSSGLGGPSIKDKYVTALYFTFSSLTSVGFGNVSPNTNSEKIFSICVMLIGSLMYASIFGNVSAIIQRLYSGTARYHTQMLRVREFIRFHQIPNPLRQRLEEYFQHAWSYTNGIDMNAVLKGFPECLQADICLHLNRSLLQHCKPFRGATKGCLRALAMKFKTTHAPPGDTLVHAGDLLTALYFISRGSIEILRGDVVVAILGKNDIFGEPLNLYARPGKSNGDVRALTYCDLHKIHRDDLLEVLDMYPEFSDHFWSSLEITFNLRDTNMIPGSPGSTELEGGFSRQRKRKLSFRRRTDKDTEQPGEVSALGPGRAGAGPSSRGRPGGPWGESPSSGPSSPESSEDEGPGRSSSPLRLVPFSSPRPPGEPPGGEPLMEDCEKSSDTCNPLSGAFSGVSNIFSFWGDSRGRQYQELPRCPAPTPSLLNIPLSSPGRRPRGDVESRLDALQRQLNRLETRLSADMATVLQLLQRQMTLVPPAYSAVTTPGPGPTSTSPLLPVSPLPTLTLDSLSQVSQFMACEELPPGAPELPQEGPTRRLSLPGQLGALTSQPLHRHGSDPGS

For the assay, the target named is human ether-à-go-go-related gene (hERG) potassium channel (human, UniProt Q12809). Kind of assay: primary screen, population patch clamp on CHO cells stably expressing hERG; higher = less effect of the substance. The protocol:
Briefly, Chinese hamster ovary (CHO) cells stably expressing the hERG channel were dislodged from tissue culture flasks and dispensed into PPC plates. […] During the recording, background leak currents were estimated by a 100 ms step to -80 mV from an initial holding potential of -70 mV and subtracted from the subsequent current measurement. The campaign was conducted in two phases using slight differences in recording protocol. In the first phase, the initial voltage pulse used a 100 ms step to -30 mV from a holding potential of -70 mV, a 2 s conditioning step to +25 mV, and a 2 s test step to -30 mV. During the second phase of the screen, the potential during the conditioning step was raised to +45 mV. In both phases of the campaign, a secondary voltage pulse was applied using the same parameters as the second phase initial pulse. The initial and secondary pulses were applied in the absence of compound, and upon application of 1 μM and 10 μM test concentrations. […]
For the compound `COc1ccc(C)cc1N(CC(=O)O)S(=O)(=O)c1ccc(C)cc1`, the “hERG current change (%, negative = inhibition) at 10uM” value is 17.1%.

Consider `Cc1ccc(C(=O)Nc2ccc(N3CCN(C(=O)c4ccco4)CC3)cc2)cc1`, for which the “hERG current change (%, negative = inhibition) at 10uM” value is 10.4%.

Regarding `CCOc1ccc(NC(=O)NCCCN2CCCC2)cc1`, the “hERG current change (%, negative = inhibition) at 10uM” value was -1.89%.

Take `O=C(C1CCCN(Cc2cc(Br)ccc2O)C1)N1CCCCC1.O=C(O)C(=O)O` (stereo not drawn): the “hERG current change (%, negative = inhibition) at 10uM” value is given as -31.6%.

For `CCN1CCN(c2ccc(S(=O)(=O)N3CCCCC3)cc2NC(=O)c2ccc([N+](=O)[O-])o2)CC1`, the “hERG current change (%, negative = inhibition) at 10uM” value is reported as -75.9%.

Regarding `CCOc1ncccc1C(=O)OCC(=O)c1ccc(C)c(C)c1`, the “hERG current change (%, negative = inhibition) at 10uM” value is listed as -20.2%.

Regarding `CCN(CC)CCCn1c2c(c(SCC(=O)Nc3cc(C)on3)nc1=O)CCC2`, the “hERG current change (%, negative = inhibition) at 10uM” value came to -2.43%.

Turning to `C[C@@H](NC(=O)[C@@H]1Cc2ccccc2CN1)C(=O)Nc1ccc2c(c1)OCCO2`, the “hERG current change (%, negative = inhibition) at 10uM” value is recorded as 3.19%.

On to `Cc1cccc2cc(CN(CCCO)C(=O)Nc3ccccc3Cl)c(=O)[nH]c12`, for which the “hERG current change (%, negative = inhibition) at 10uM” value is given as 5.32%.

With `COc1ccc(OC)c(NC(=O)CSc2nnc(C3CCCCC3)o2)c1`, the “hERG current change (%, negative = inhibition) at 10uM” value is reported as -19%.

Take `CN(C)CCOC(=O)c1sc2ccccc2c1Cl.Cl`: the “hERG current change (%, negative = inhibition) at 10uM” value came out at -29.4%.

Take `CSc1nnc(-c2ccco2)c(-c2ccco2)n1`: the “hERG current change (%, negative = inhibition) at 10uM” value was 2.75%.

For the compound `CCOCCCNC(=O)CN1CCN(S(=O)(=O)c2ccc3c(c2)CCC3)CC1`, the “hERG current change (%, negative = inhibition) at 10uM” value came out at 3.99%.

Take `CCOc1ccccc1OCCNC1CCCC1`: the “hERG current change (%, negative = inhibition) at 10uM” value stood at 8.26%.

Regarding `COc1ccc(C[C@H](N)C(=O)N[C@H]2[C@@H](O)[C@H](n3cnc4c(N(C)C)ncnc43)O[C@@H]2CO)cc1.Cl`, the “hERG current change (%, negative = inhibition) at 10uM” value is -5.25%.

On to `COc1ccc(-c2[nH]ncc2CN2CCC(OCc3cccnc3)CC2)c(F)c1`, for which the “hERG current change (%, negative = inhibition) at 10uM” value is listed as -37.1%.

For the compound `COc1ccc2sc(N(CCCN(C)C)C(=O)c3nc4ccccc4s3)nc2c1.Cl`, the “hERG current change (%, negative = inhibition) at 10uM” value is given as -5.36%.

As to `COc1ccc(/C=N/NC(=O)c2cccnc2)cc1CN1CCc2cc(OC)c(OC)cc2C1C` (stereo not drawn), the “hERG current change (%, negative = inhibition) at 10uM” value is -40.9%.

Regarding `COc1ccccc1NC(=S)NC(NC(=O)CC(C)C)C(Cl)(Cl)Cl` (stereo not drawn), the “hERG current change (%, negative = inhibition) at 10uM” value is recorded as 22.2%.

On to `Clc1ccc(-c2noc(CN3CCCC3)n2)cc1`, for which the “hERG current change (%, negative = inhibition) at 10uM” value came to -15.1%.

Consider `Cc1ccc(C)c(Cn2nnc3c(=O)[nH]c(C4CCCN(C(=O)CC(C)C)C4)nc32)c1` (stereo not drawn), for which the “hERG current change (%, negative = inhibition) at 10uM” value is listed as -14.6%.

For `Cc1cc(C(=O)Nc2cccnc2)on1`, the “hERG current change (%, negative = inhibition) at 10uM” value is given as -3.6%.

Turning to `COCCNC(=O)c1ccccc1NS(=O)(=O)c1ccc(Br)s1`, the “hERG current change (%, negative = inhibition) at 10uM” value is reported as 0.678%.

As for `COc1ccc(NC(=O)COc2cccc(-n3cnnn3)c2)cc1`, the “hERG current change (%, negative = inhibition) at 10uM” value is given as -54.3%.

As to `Cn1c(=O)c([N+](=O)[O-])c(NCC2CCCO2)c2ccccc21` (stereo not drawn), the “hERG current change (%, negative = inhibition) at 10uM” value is given as 0.511%.

Regarding `COc1ccccc1CNC(=O)CN(C)Cc1ccc(SC)cc1`, the “hERG current change (%, negative = inhibition) at 10uM” value was -50.8%.

In the case of `O=CN1CCCN(Cc2nc(-c3cccc(Cl)c3)no2)CC1`, the “hERG current change (%, negative = inhibition) at 10uM” value is reported as -13.3%.

With `Cc1ccc(-c2ccc(=O)n(Cc3c(F)cccc3Cl)n2)cc1`, the “hERG current change (%, negative = inhibition) at 10uM” value is listed as 9.18%.

With `Cc1ccc(NC2c3ccccc3C(=O)N2CCN2CCOCC2)cc1` (stereo not drawn), the “hERG current change (%, negative = inhibition) at 10uM” value is recorded as -12.9%.

Turning to `Cc1cccc(Cn2c(N3CCCCC3C)nc3c2c(=O)[nH]c(=O)n3C)c1` (stereo not drawn), the “hERG current change (%, negative = inhibition) at 10uM” value was -57%.

Consider `CCN(CC)CC(=O)c1c[nH]c2ccc(OC)cc12`, for which the “hERG current change (%, negative = inhibition) at 10uM” value came out at -22.9%.

With `COC(=O)c1ccc(C(=O)OC)c(NS(C)(=O)=O)c1`, the “hERG current change (%, negative = inhibition) at 10uM” value is listed as -1.73%.

Consider `COc1cc(NC2c3ccccc3C(=O)N2Cc2ccc3c(c2)OCO3)cc(OC)c1` (stereo not drawn), for which the “hERG current change (%, negative = inhibition) at 10uM” value is -22.4%.

Take `Cc1c(Cl)cccc1NC(=O)CSc1sc2c(O)cc(=O)[nH]c2c1C#N`: the “hERG current change (%, negative = inhibition) at 10uM” value is given as -2.45%.

For `Cc1cccc(C(=O)NC(=S)NNC(=O)Cc2ccccc2)c1`, the “hERG current change (%, negative = inhibition) at 10uM” value is listed as 3.66%.

`COc1ccc2nc(SC)cc(C)c2c1`: the “hERG current change (%, negative = inhibition) at 10uM” value was 16.5%.

In the case of `COc1ccccc1NC(=S)NNC(=O)c1ccccc1Br`, the “hERG current change (%, negative = inhibition) at 10uM” value was -70.9%.

On to `CCOC(=O)c1ccc(NC(=O)CN2CCN(Cc3ccccc3)CC2)cc1`, for which the “hERG current change (%, negative = inhibition) at 10uM” value is recorded as -51%.

As to `CC1CCCCN1S(=O)(=O)c1ccc(NC(=O)c2cccs2)cc1` (stereo not drawn), the “hERG current change (%, negative = inhibition) at 10uM” value is listed as -11.3%.

Consider `CCN1CCN(c2ccc(NC(=O)c3ccc(C#N)cc3F)cc2Cl)CC1`, for which the “hERG current change (%, negative = inhibition) at 10uM” value is -72.1%.

With `Cn1c(SCC(=O)N2CCOCC2)nnc1-c1ccc2ncccc2c1`, the “hERG current change (%, negative = inhibition) at 10uM” value is given as 15.4%.

Take `CCCCc1ccc(NC(=O)C(C)CC)cc1` (stereo not drawn): the “hERG current change (%, negative = inhibition) at 10uM” value is -50.5%.

For `O=C(CNC(=O)c1ccco1)Nc1cccc(Cl)c1`, the “hERG current change (%, negative = inhibition) at 10uM” value is on record as -10.8%.

With `Cc1ccc(Nc2cc(C)nc3nc(C)nn23)c(C)c1`, the “hERG current change (%, negative = inhibition) at 10uM” value was 9.08%.

For `COc1ccc(-n2cc(CN(C)C(C)c3ccncn3)c(-c3cccc(F)c3)n2)cc1` (stereo not drawn), the “hERG current change (%, negative = inhibition) at 10uM” value was -39.9%.
